Laboratory results reported in the supplement of paper PMC10681739.
± gives the standard deviation of the averaged measurements. In all, about 4,000 sequences were measured (“arbitrary fluorescence units”: median about 830, highest 2% from about 6,500 on). The entries come from a sample that favours the highest values as a whole.

target: RUNX1 (UniProt Q01196); experiment: RUNX1 binding intensity (PBM fluorescence), RUNX1 alone (arbitrary fluorescence units); higher = stronger binding; conditions: RUNX1 concentration 2 nM; ETS1 concentration 0 nM
Sequence (Q01196 whole entry): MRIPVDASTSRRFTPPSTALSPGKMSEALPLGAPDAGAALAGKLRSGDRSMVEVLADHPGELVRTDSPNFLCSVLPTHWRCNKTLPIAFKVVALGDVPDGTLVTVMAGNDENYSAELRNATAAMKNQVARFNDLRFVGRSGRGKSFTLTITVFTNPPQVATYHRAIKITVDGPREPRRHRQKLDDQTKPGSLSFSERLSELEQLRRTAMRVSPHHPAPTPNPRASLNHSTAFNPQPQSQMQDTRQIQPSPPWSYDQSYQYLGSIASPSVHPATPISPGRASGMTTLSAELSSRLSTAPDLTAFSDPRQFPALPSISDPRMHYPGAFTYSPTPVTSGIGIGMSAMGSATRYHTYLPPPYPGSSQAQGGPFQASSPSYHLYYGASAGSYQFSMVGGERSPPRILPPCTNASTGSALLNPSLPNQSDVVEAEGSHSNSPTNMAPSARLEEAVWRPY
Description: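 gcPBM on 36-bp genomic-derived probes (partner site mutated) containing one RUNX1 site and no ETS1 site. Recombinant human RUNX1 (2 nM) was incubated alone or with ETS1 (25 nM) and detected by anti-RUNX1 antibody fluorescence. Values are medians over 4 replicate spots (not normalised). The probes sit in constant array flanks that are not printed.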

Sequence	RUNX1 binding intensity
AAAACGCGCAAATACGGTGGCTGCGGCCCGCGGGCA	693
AGCGCCTTACCCGCGGCACACCCATTTGCTGACCCC	1120
TCGCCCGCCGCTTCATGTCGCGGCGCCGCAGAGGCC	781
AACTTGTGGGGTTTTCTTCTGATCTTGCTCCCCGCT	998
TCCACAATTCCCAGGAGTCTCTGCGGCCGCGCGGAG	830
TCAAGAAAACAGTAAACTCTCAAAACCAAGTTCTGA	736
GTGACCACTGCCTAGTTACTGCCAGCTGAACGAAGG	729
GTAGTAAGTTGTGGTTAAAAGAGAGGACGTTCAGAG	7590
TATTCAGCAGCAAAGGAGAGAGTCTGTGGTATCTGC	708
GGGGGGGTGCGGTCCTGGTCGGGAGGAGGTGGAGAG	869
GGTCTGGAGGACGTTTGCAGCTGCTGTGGGTGGTGG	787
GCTCTGGCCGAAGATGTCCCTGCGGTGCAGCTGCCG	796
TCTGGGAGATGGAGTTCACAGCGCTGCGGGGCCGGA	674
TTGGCCTCGCCGGGACCCCTTGCACCGCGGACACAG	776
GGCACGAAAGAGCTGATGCATTTCAACCGCAGCCTG	1160
TGTGGCAACCACAGCCCCAAAACAAAGAGGAGACAC	1040
CTGTGCGGTCATGTGACGGAGGCCTGAAGGCAGGTC	1410
TCAGAACTTGGTTTTGAGAGTTTACTGTTTTCTTGA	785
TCCTCCGTTCCCGTAGTTCCGAGTTGCGGTTTCTCC	7620
CTTCTTGCTGCTGAGACTGATACAGCCCGCAAAGCT	816
TACCTAGACCCTTGCCGCCCTTACCGCGGCCAGACA	901
CTCAGCCCACCGCTGCGCGGCCGAAAGTCGGAGGTT	760
CCGCTGCGGCTGCGCGCTACGTCACTACGTTCGGCG	768
CAGCATGTGGGTGCACACACCGATTCCTTAGAGGTT	811
ACTGTGCGTTGAGGTCGTCCGCCATCTGCTGCAGCT	745

Sequence	RUNX1 binding intensity
TGCGCCGGGAGTGCATGAGCTGCCGATGTGGTGCTT	697
GAGCGCGGCACTCGCCACGGTAAGGATTACCACAGG	742
GGGGCAGTGGTCACAGGAGGATCTTGCTGGAGTCAT	697
CTTGCCACACTGCCTCTTGTTTTGAACCACTATATT	2040
TTAACTCCACAGAAGAATAAACCACCACCGCTCACC	1060
GGGATCCTTCAGCTCCGGGTTAACCCCGACCGCGCC	697
CCTTTGTTGTGGTTTTTGCAGAAAGAGAAGGGTTAG	10600 ± 540
TCCTGTGGCTTTGGGGTTCCTTGTTGCCTGGGCTGG	1110
TGACGGCTGCACGGGCGCAGCGGCGGCCCGCAGGGG	736
GGTGGACCTGTGGTTTGCAACACAGAAAGAGGTGGC	1580
CATTCATGTGGCTTATAGGCACACCCTGCCTGCCTA	824
TTTGCACACATGCTGGCCTCCGCCTGACCACCTCCT	985
AATTAAATTGTGGTAGATAGTAAAAGGACGTAGTTA	943
AGGCTCATTGCCTGTTTTCATGTGGTTTAGAGAAAA	1030
ATGTTAACACCCTGCCATGAAAACCGCAAGAAGGGC	11200
CTTGTGGCTCCTTTCCACCCGCCCCGTAAGCCGGCC	930
AGATTCTAGGCAGTGTCTGTAGCCGCAGCTGAGGGT	736
AGTATACTGTGGTGAGAAACTGCCTGCCATACCAGC	824
GTCGCCGGGATCACCGCAAACGCTTGCTGCTTGCGC	1190
GGCATCCCCTTGCGGCCATCACTTTCTATGCCCTCA	1250
AGGCTGTTGTGGGTTGCGCCGCTTCGGAGGTGGGAG	846
ATCTTGTTCAGGCTCAAAGGGAAACCGCTGCTTTTC	914
TTTATCCTTATTTGCTGGCTTCGCCCACAAGCACAG	1010
CCAGCCGTAAGCCCCGCCCCCTAGAGGCACCGCGGA	882
TCACAATCGCCCACAAAGACAGCAAGTAACTGTCAG	892

Sequence	RUNX1 binding intensity
CACCCGAACTGAAACACCTGCGGCTGAGGGGAGGGG	1030
GCTTTGCAGTGTCCTCTATGGAACACCACACACAGT	809
CCGAGTGGCGGTTGTTTCAAGATGGCGGAGGTGGCA	789.5 ± 6.2
ACGCCGCGCATACGCGCTTTACGGCGGCCGCAAAAT	801
CGACTGGAACCACTCTGAGGCGCTGCCGCAGACACC	1040
ACCCCAAGCCCACAAACCCACCTGAAGGAACCAACT	1200
GGAGGCTGTGGTGAGGAAAGAGGAGGTGACACTCCT	883
GGGCTTGACCGCCATGTTTGAAGCGGGCGCAAAAAA	758
GGGGACGAAGCGGTCTCGGTTCAGCCCGGCTGGGAG	692
AGCCGTGGTCAGCAGCAGCACGACTGCCGCCTCCGC	770
AGGCTTTCTGTTTTATCTCGTGTGTGTGGTGCACCA	886
AGCACCACATTCTACACCTCCACCTCATGCTGCGTC	1180
TCAAAGCTGCGGGGTTTCATTGCCTGTTCCTGAACA	693
CGAGCCGCCTTGCTCCCCGGCCCACAGCCCAGCACT	889
ACGAGGTTTCGTGCAGGCTCCAGCCGAGACCACATC	744
CAGGGGGCCCCACATGCCGCTCTTGCTGCCCAGGTC	798
CCATTCTTACGGTGGAGATGGCTGCGGCCGTGGCGG	815
AGAGTCTTTTTTACTGAGCGTTTGCGGTTTTGACTT	8560
CGTTTACTGTGGCTGCAGCTCTCCCCACCCACACAC	979
CAGAACGGTCCCTGGAACACTGCGGTTCCCGCCTGG	874
AGGCTTTGCTGCCACAAACTTTCGTGCCACGAACCT	779
GAGTGGGCGGTAACTCGCAGGCCGAACGTGACGCAA	740
CAGGCTGCTTCAGGCGCGCGGCAGAGCGGTCAGAGC	716
CCGCTTACGGCCTTCGCCCGGCTTACCCGCGTCGCA	1030
GCACACAGTGCGGTTGGCTTCCAGCTTCATGTTGGC	1470

Sequence	RUNX1 binding intensity
CCTAGAACCGTAAGAGAAAGGGGCTGCGGTGCAGCA	745
AAAACCACATTGCCTGTGCTGCAGGCTGGAAAGCTG	879
TCGGGAGGTGGCATGCTGACTCACCTGTGGCTTGTT	797
CTGCCTGCCCCACAGCATGCAGGGACAGGCAGTGGG	633
CTCTGGCAGGGAGCTCTGAGGGCTAAACCACAAAAA	1560
GTTTTCAAGGCAGCAAGTGGCTGTGGTGGCACGGAG	837
CATGAGAAACACCCTGCCCAACCACCTGACTACAAG	1080
GAGGTGGTCAGAGCCTCCCTTGACATGAAACAAGAA	724
TTTAATTCTGTGGTTAGAAGTAAAAGGACGTAAAGG	3370
GACAGTTTTCGGGCCTAGTTTGCGGCTGCTCCTGCC	891
CAGTCGCCAGAAACCACAGCACTTCGGCCTGCTTCA	1480
CCCCTCAATTCCCTCAACCCTTCCCACAAACTGGGA	1730
GACGCAGCATGAGGTGGAGGTGTAGAATGTGGTGCT	760
TGTCTGAGGTTTCTCTGTGAACATGAAGCTGAGAAC	790
GCAATCTTGACCACAACATGGAGACAGGCAATCAAA	1540
TGAAGGCAATTGACGAACACGTGACGCGGTCGGGCG	721
GGGCAGGCCGTATGTGGGAGACCACAAAGCCCAAGG	787
CCTTAGCACAGACCACCATCTACGGGAATTCCTAAG	912
AACCCCTTGCACCGCGGACACAGCTTCTTCTTCCCC	1080
TTTGTTGTTCAGGGTGCGAGGCGGCCGCAGCTTCCA	936
CGTCCCCGCAAAGCCGCGGCAGAAACTCCCGGCGGT	1270
ATTTCCATTTACGGACTCTTCTCCTGCCCGCAGGGC	1020
ACCTCCACCACAAAGAACAAAAAACGAAGGATAAAA	1520
AACTGGGCTGAAAGAACGGCTAACCGCAAGCTGCCG	13200
ACCCCGAAAGTGTGGGCGCGGCTGCGGTTTAACCCG	7200

Sequence	RUNX1 binding intensity
TGGGACCGCTAATCGGAGAGGGTGCGCAAACGCTGG	658
AGTGCTGTGGTTTGACTTTGTTTTTACTGTAGCCAG	1880
AAGTTCGCAACCGCCAAGAGGGGAGACGGGCTGCGC	764
GACGTAAGCCGAGAGGCTCCCGTAAGCGGTCTTGAG	733
AGGGTTTGTGGGACCTGGTGACTCACGGGATCTGGG	703
CTGGAACCGCAGGATCCTTGCTGCGTCCTCTCGGTC	2340
TCGTGAAAAAGGAGGTGGATAAAGTGGTTACGGCAA	779
GGTCTGCGGCGCGCGGGATGCTGGGCAATGTAGTTT	784
TAAGGCTGTGTGGCTTCCAGATCAAAAACCGCAAAA	8380
GGGCTTACGGCTGAACCCATGGCTGCGGGCTGTGCT	704
CTCTCCAGACCGCGCATTTTGGGTCTCGGAGGAGGT	735
GCAACCGCACTCCGAAAGCTCTGGGCCTGAAGAGTC	943
GGCTGGAAAGGGTCTTGAGAGGAGGTGGTTGCCTTA	705
CACCTCCCACTCACCACAGAGTTTCATGGTGTTTTA	1090
GCCCCTCTTTCTGACTCACACAACCGCCTCTAGTCT	1540
CCACTAGCAGCAAAACGGGCCGAGGGACCGCAAGCA	821
ACCCACTTGCTGTTAGAGCATCTTTGCAACCACAGG	729
TTGTGGTAGGGAAATCCACTTACCCCCTCCTCATGT	808
CTGGCCGTGGCGTACGGGAGCTGTGGGGCCGTCCCC	728
CACTCCCCTCCCGCGGTCACACTTCAGGCGGCCACC	1460
GCCGTGAATGCGGGCTCTCCTGCCGTAAGCTGCCCC	824
ATAACTTGCGGCAAATGCTGGAGGCAGTACCGCCTT	840
TTGCACTCTGCGGGGACGGGAGAAGGAACGAAAAAT	805
GAGGAGGAGGTGCGCTGGCTGTTCTGCTGCGGGCCG	704
CACCTTTGTTGTGGTTTGTAAACGGAGACAAAAACA	1460
